Assay results as given in PubChem BioAssay (NCI).
Compounds without any hit were thinned out: in the full panel of roughly 83,000, 20% have a hit.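 Note: values are percent growth. 100 is the growth of untreated cells, values between 100 and 0 indicate rising inhibition; between -100 and 0 indicates cell death.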 The source made the active and inactive calls. The calls were made as follows: active = growth percent below 10; inactive = the rest.

Assays:
Experiment in all cases: NCI-60 one-dose screen, 48 h (100 = growth as untreated, 0 = no growth, -100 = all killed)
Conditions in all cases: 10 µM unless noted
NCI-H226 lung = tested on: NCI-H226 lung
NCI-H322M lung = tested on: NCI-H322M lung
HOP-62 NSCLC = tested on: HOP-62 NSCLC
NCI-H460 lung = tested on: NCI-H460 lung
HOP-92 NSCLC = tested on: HOP-92 NSCLC
A549/ATCC NSCLC = tested on: A549/ATCC NSCLC
786-0 renal = tested on: 786-0 renal
COLO 205 colon = tested on: COLO 205 colon
DU-145 prostate = tested on: DU-145 prostate
K-562 leukemia = tested on: K-562 leukemia
MALME-3M melanoma = tested on: MALME-3M melanoma
MDA-MB-231 breast = tested on: MDA-MB-231 breast
SF-268 CNS = tested on: SF-268 CNS
SF-295 CNS = tested on: SF-295 CNS
SF-539 CNS = tested on: SF-539 CNS
UACC-257 melanoma = tested on: UACC-257 melanoma
NCI-H23 lung = tested on: NCI-H23 lung
NCI-H522 lung = tested on: NCI-H522 lung
RXF 393 renal = tested on: RXF 393 renal
M14 melanoma = tested on: M14 melanoma

Measured: growth

COc1ccc(/C=C/c2nc(NCCCN(C)C)c3ccccc3n2)cc1
active: HOP-92 NSCLC 0.889% | K-562 leukemia -75.3%
inactive: NCI-H226 lung 103% | NCI-H322M lung 82.7% | HOP-62 NSCLC 83.9% | NCI-H460 lung 33.2% | A549/ATCC NSCLC 91.2% | 786-0 renal 78% | COLO 205 colon 85.9% | DU-145 prostate 96.5% | MALME-3M melanoma 25.9% | MDA-MB-231 breast 18.7% | SF-268 CNS 55% | SF-295 CNS 65.8% | SF-539 CNS 47.5% | UACC-257 melanoma 97.3%

COc1cc(CN(CCC(O)N2CCCC2=O)Cc2ccc3c(c2)OCO3)cc(OC)c1OC (stereo not given)
inactive: NCI-H23 lung 108% | NCI-H226 lung 104% | NCI-H322M lung 90.3% | HOP-62 NSCLC 103% | NCI-H522 lung 95.4% | A549/ATCC NSCLC 106% | 786-0 renal 94.1% | COLO 205 colon 120% | DU-145 prostate 108% | MALME-3M melanoma 109% | MDA-MB-231 breast 110% | RXF 393 renal 121% | SF-268 CNS 106% | SF-295 CNS 91.5% | SF-539 CNS 100% | UACC-257 melanoma 109% | M14 melanoma 95.8%

c1csc(-c2cnc3nonc3n2)c1
inactive: NCI-H23 lung 72.8% | NCI-H226 lung 88.1% | NCI-H322M lung 90.4% | HOP-62 NSCLC 87.9% | NCI-H522 lung 70.7% | A549/ATCC NSCLC 94.2% | 786-0 renal 101% | COLO 205 colon 91.3% | DU-145 prostate 108% | K-562 leukemia 67.4% | MALME-3M melanoma 100% | MDA-MB-231 breast 82% | RXF 393 renal 117% | SF-268 CNS 88.7% | SF-295 CNS 101% | SF-539 CNS 96.8% | UACC-257 melanoma 75.3% | M14 melanoma 89.4%

CN1CCCN(CCNc2nccc(-c3c(-c4cccc(O)c4)nc4sccn34)n2)S1(=O)=O
inactive: NCI-H23 lung 67.1% | NCI-H226 lung 72.4% | NCI-H322M lung 47.9% | HOP-62 NSCLC 84.4% | NCI-H522 lung 59.3% | A549/ATCC NSCLC 45.8% | 786-0 renal 42.2% | COLO 205 colon 29.3% | DU-145 prostate 54.7% | MDA-MB-231 breast 44.9% | RXF 393 renal 41.3% | SF-268 CNS 71.5% | SF-295 CNS 57.8% | SF-539 CNS 57.8% | UACC-257 melanoma 36.8%
active: MALME-3M melanoma 9.87% | M14 melanoma -0.122%

COc1ccc2c(c1)C1=NN(C(=O)CO)[C@H](c3ccc(OC(F)(F)F)cc3)[C@@H]1CC2
active: RXF 393 renal -19.9%
inactive: NCI-H23 lung 92.2% | NCI-H226 lung 84.5% | NCI-H322M lung 130% | HOP-62 NSCLC 97.4% | NCI-H522 lung 82.6% | A549/ATCC NSCLC 89.3% | 786-0 renal 103% | DU-145 prostate 105% | K-562 leukemia 102% | MALME-3M melanoma 101% | MDA-MB-231 breast 94.7% | SF-268 CNS 94.8% | SF-295 CNS 90.4% | SF-539 CNS 93.2% | UACC-257 melanoma 123% | M14 melanoma 115%

COC(=O)C(Br)(C(=O)OC)C(Br)C(Br)C(Br)c1ccccc1 (stereo not given)
active: RXF 393 renal -20.8%
inactive: NCI-H23 lung 94.1% | NCI-H226 lung 91.8% | NCI-H322M lung 102% | HOP-62 NSCLC 120% | A549/ATCC NSCLC 97.9% | 786-0 renal 86% | COLO 205 colon 30.1% | DU-145 prostate 89.3% | K-562 leukemia 19.9% | MALME-3M melanoma 47.5% | MDA-MB-231 breast 89% | SF-268 CNS 101% | SF-295 CNS 114% | SF-539 CNS 26.6% | UACC-257 melanoma 56.4% | M14 melanoma 44.2%

Cc1cc(-c2ccccc2)on1
inactive: NCI-H23 lung 106% | NCI-H226 lung 99.4% | NCI-H322M lung 90.5% | HOP-62 NSCLC 92.9% | NCI-H522 lung 97.9% | A549/ATCC NSCLC 104% | 786-0 renal 95.2% | COLO 205 colon 109% | DU-145 prostate 111% | MALME-3M melanoma 102% | MDA-MB-231 breast 105% | RXF 393 renal 119% | SF-268 CNS 103% | SF-295 CNS 100% | SF-539 CNS 88.8% | UACC-257 melanoma 109% | M14 melanoma 105%

C=C1C(=O)O[C@H]2[C@H]1CC/C(COC(=O)NCc1cn(C)c3ccccc13)=C\CC[C@@]1(C)O[C@@H]21
active: NCI-H522 lung -80.2% | 786-0 renal -87.8% | COLO 205 colon -75.3% | DU-145 prostate -42.6% | K-562 leukemia -16.5% | MALME-3M melanoma -34.3% | MDA-MB-231 breast -8.6% | RXF 393 renal -93.7% | SF-539 CNS -34.6% | UACC-257 melanoma -15% | M14 melanoma -42.1%
inactive: NCI-H23 lung 38.4% | NCI-H226 lung 35.8% | NCI-H322M lung 80.6% | HOP-62 NSCLC 32.8% | A549/ATCC NSCLC 21% | SF-268 CNS 24.2% | SF-295 CNS 63.2%

CCCCCCCCN(CCCCCCCC)C(=O)CCl
inactive: NCI-H23 lung 70.6% | NCI-H226 lung 96.8% | NCI-H322M lung 108% | HOP-62 NSCLC 113% | A549/ATCC NSCLC 114% | 786-0 renal 80.6% | COLO 205 colon 108% | DU-145 prostate 110% | K-562 leukemia 105% | MALME-3M melanoma 84.8% | MDA-MB-231 breast 104% | RXF 393 renal 103% | SF-268 CNS 99% | SF-295 CNS 106% | SF-539 CNS 106% | UACC-257 melanoma 112% | M14 melanoma 104%
active: NCI-H522 lung -50.5%
